Only some compounds are listed: those with a hit (about 1.3% of all), similar ones and a draw of the others.
Vaccinia mCherry: inhibitors of vaccinia virus infection (mCherry reporter signal); actives 0.63% (n = 310,000); AID 720579; Vaccinia virus mCherry reporter infection, fluorescence; Potency, µM (highest dose often 36.5 µM), for inactives: top-dose activity change, negative = inhibition, usual class: inhibitors; calls by dose curve; tested in A549 cells; further: nearly all actives have a fitted effect of over 35% in size
RE007 growth inh: less growth of the S. pombe RE007 Vpr strain | S. pombe RE007 Vpr strain, BacTiter-Glo ATP luminescence, 24 h | Potency, µM (highest dose often 92.2 µM), for the others: at the top dose activity change, negative = less growth, actives largely listed as inhibitors | actives 0.21% (n = 360,000); active means well fitted falling curve with a large enough effect; inconclusive means small, poorly fitted or top-dose-only effect; inactive means no such curve, though single readings can be large or run the other way; further: nearly all actives have a fitted effect of over 50% in size
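Fission yeast RE007 carrying one integrated HIV-1 vpr copy, seeded at OD 0.01 in PMG+AL medium with 23 nL pinned compound. Grown 24 h at 30 degrees; viability read by BacTiter-Glo luminescence after 5 min.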
VACV Venus inh: vaccinia inhibition (Venus reporter) | Vaccinia virus Venus reporter expression, fluorescence | Potency, µM (top dose mostly 36.5 µM), without a hit: at the highest dose activity change, negative = inhibition, most hits filed as inhibitors | actives 0.46% (n = 330,000) | AID 720580; calls by dose curve; tested in A549 cells; further: nearly all actives have a fitted effect of over 30% in size
AMA1-RON2 inh: disrupts binding of P. falciparum AMA1 to RON2. AlphaScreen AMA1-biotinylated RON2 peptide binding. Potency, µM (series often up to 58.2 µM), for inactives: at the top dose activity change, negative = inhibition, most hits filed as inhibitors. actives 0.2% (n = 360,000);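 further: 0% = vehicle wells and -100% = peptide control; nearly all actives have a fitted effect of over 45% in size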
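AMA1 (3D7) with his tag at 25 nM final met compounds first, then biotinylated RON2 peptide at 25 nM; detection used donor plus acceptor beads, 10 µg/mL apiece, read by AlphaScreen after 30 min at room temperature.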
LmPK inh: LmPK (Leishmania mexicana) enzyme inhibition; actives 0.37% (n = 290,000); Q27686; purified LmPK, Kinase-Glo ATP luminescence, 1 h; Potency, µM (top dose mostly 57.5 µM), for the others: top-dose activity change, negative = inhibition, most hits filed as inhibitors
Target sequence (Q27686 whole entry, looked up): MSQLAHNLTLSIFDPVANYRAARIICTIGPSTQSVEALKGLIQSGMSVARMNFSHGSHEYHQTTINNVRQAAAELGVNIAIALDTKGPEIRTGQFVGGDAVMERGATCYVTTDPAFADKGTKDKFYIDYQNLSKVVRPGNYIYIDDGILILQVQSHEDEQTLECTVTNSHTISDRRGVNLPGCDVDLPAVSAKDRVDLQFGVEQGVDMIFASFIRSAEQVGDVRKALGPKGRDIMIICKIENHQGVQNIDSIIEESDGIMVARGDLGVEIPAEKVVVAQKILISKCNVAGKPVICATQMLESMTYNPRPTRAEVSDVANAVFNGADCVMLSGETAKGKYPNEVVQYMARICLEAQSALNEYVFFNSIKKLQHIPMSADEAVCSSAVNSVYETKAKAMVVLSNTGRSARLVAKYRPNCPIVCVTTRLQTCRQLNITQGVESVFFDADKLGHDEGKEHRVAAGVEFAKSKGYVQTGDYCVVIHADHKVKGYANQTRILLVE
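Pyruvate kinase activity monitored as ATP production (luciferase luminescence). Conditions: 0.1 nM enzyme, 0.5 mM PEP, 0.1 mM ADP, 1 h, RT; normalized against uninhibited and no-enzyme wells.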
Tb PYK inh: T. brucei pyruvate kinase inhibition; Q57TT1; TbPYK enzyme, Kinase-Glo Plus ATP luminescence, 45 min; Potency, µM (doses to about 76.8 µM), without a hit: at the top dose activity, negative = inhibition, hits mostly inhibitors; actives 0.12% (n = 410,000); AID 624173; further: nearly all actives have a fitted effect of over 50% in size
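Enzyme and substrate buffer are dispensed first and compound is pin-transferred. ADP at 130 uM final then starts the reaction, which runs 45 min at room temperature. Detection reagent is added for 10 min before luminescence is imaged.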
Active calls of the source: *; [ ] = dose if it differs, or a comment. Unless noted, the call rests on the fitted dose curve; in most records, active means well fitted curve in the direction sought with a large enough effect; inconclusive means small, poorly fitted or top-dose-only effect, or another doubt; inactive means no such curve, though single readings can be large; an effect the other way counts as inactive or inconclusive. Unless noted, on the % scale 0 is the no-effect control and ±100 the full control effect; potency means the concentration at half of the fitted maximal effect.

What do the screens show for `COc1cccc(C(=O)Nc2nc3ccccc3[nH]2)c1`?
Vaccinia mCherry: -14%[1.46 µM]; RE007 growth inh: inconclusive; VACV Venus inh: -20%; AMA1-RON2 inh: 100%; LmPK inh: 14µM*; Tb PYK inh: -19%

What do the screens show for `CCCCCc1cc(=O)oc2c(C(CCN3CCCC(C)C3)c3ccc(OC)cc3)c(OC)cc(OC)c12` (centres undefined)?
Vaccinia mCherry: -15%; RE007 growth inh: 6%; VACV Venus inh: inconclusive; AMA1-RON2 inh: -16%; LmPK inh: 11%; Tb PYK inh: -1%

How did Cn1ccc2c(N3CCCC3)cc3c(c21)C1CCC3C1 (centres undefined) do in these assays?
Vaccinia mCherry: inconclusive; RE007 growth inh: -25%; VACV Venus inh: inconclusive; AMA1-RON2 inh: -8%; Tb PYK inh: -2%

What do the screens show for `NC(=S)Cc1nc2n(n1)Cc1ccccc1-2`?
RE007 growth inh: 2%; AMA1-RON2 inh: 61%; LmPK inh: -2%; Tb PYK inh: -4%

How did COc1ccc2c(c1)OC(C)CN(CC(=O)NCc1cn[nH]c1-c1ccc(F)cc1)C2 (centres undefined) do in these assays?
Vaccinia mCherry: -8%; VACV Venus inh: 8%

What do the screens show for `CC(=O)N1N=C(c2ccco2)CC1c1cccs1` (centres undefined)?
Vaccinia mCherry: inactive; RE007 growth inh: 2%; VACV Venus inh: -15%; AMA1-RON2 inh: -3%; LmPK inh: 3%; Tb PYK inh: -2%

How did O=[N+]([O-])c1cc([N+](=O)[O-])c2oc(-c3ccccc3)c(Br)c2c1O do in these assays?
Vaccinia mCherry: -2%; RE007 growth inh: 28µM*; VACV Venus inh: inconclusive; AMA1-RON2 inh: 0%; LmPK inh: -7%; Tb PYK inh: 10%

What do the screens show for `O=c1ccc2cc3c4c(c2o1)CCCN4CCC3`?
Vaccinia mCherry: -15%; RE007 growth inh: -7%; VACV Venus inh: 13%; AMA1-RON2 inh: -13%; LmPK inh: 0%; Tb PYK inh: -8%

Results for CC1(C)O[C@@H]2C[C@H]3[C@@H]4CCC5=CC(=O)C=C[C@]5(C)[C@H]4C(O)C[C@]3(C)[C@]2(C(=O)CO)O1 (some centres undefined) ?
Tb PYK inh: -8%

How did COC(=O)c1ccc(NC(=O)Cc2coc3cc(C)ccc23)cc1 do in these assays?
Vaccinia mCherry: -14%; VACV Venus inh: 2%; Tb PYK inh: 2%

Results for COc1cc(OC)cc(C(=O)Nc2ccc(-n3cnnn3)c(C)c2)c1 ?
Vaccinia mCherry: inactive; RE007 growth inh: -24%; VACV Venus inh: -13%; AMA1-RON2 inh: 0%; LmPK inh: 14µM*; Tb PYK inh: -17%

How did CCCCCc1cc(=O)oc2c(C(CCN3CCCCC3)c3ccc(OC)cc3)c(OC)cc(OC)c12 (centres undefined) do in these assays?
Vaccinia mCherry: 13µM*; RE007 growth inh: -3%; VACV Venus inh: inconclusive; AMA1-RON2 inh: -22%; LmPK inh: 4%; Tb PYK inh: 1%

What do the screens show for `O=C(O)CCn1cc(C=C2C(=O)NC(=S)NC2=O)c(-c2ccccc2)n1`?
Vaccinia mCherry: -11%; RE007 growth inh: 6%; VACV Venus inh: 1%; AMA1-RON2 inh: -9%; LmPK inh: -2%; Tb PYK inh: inconclusive

What do the screens show for `CCN1CCC(O)(/C=C/c2ccc(C(C)C)cc2)C(C(=O)/C=C/c2ccc(C(C)C)cc2)C1` (centres undefined)?
Vaccinia mCherry: 11µM*; RE007 growth inh: -12%; VACV Venus inh: inconclusive; AMA1-RON2 inh: -25%; Tb PYK inh: -9%

How did CCC(CC)NC(=O)Nc1cccc(C)c1C do in these assays?
RE007 growth inh: -2%; AMA1-RON2 inh: -9%; LmPK inh: 0%; Tb PYK inh: 5%

How did COC(=O)c1ccc(CSc2c(C(C)C)cnc3c2c(=O)n(C)c(=O)n3C)cc1 do in these assays?
Vaccinia mCherry: -6%; VACV Venus inh: -6%; Tb PYK inh: inconclusive

How did COc1cc2c(cc1OC)C(C(C(=O)N(CCc1ccc(OC)c(OC)c1OC)CCc1ccc(OC)c(OC)c1OC)c1ccccc1)=NCC2 (centres undefined) do in these assays?
Vaccinia mCherry: 12%; VACV Venus inh: -15%; Tb PYK inh: 3%

What do the screens show for `COc1ccc(NC(=O)Nc2ccccc2SC)cc1`?
Vaccinia mCherry: inactive; RE007 growth inh: -15%; VACV Venus inh: -13%; AMA1-RON2 inh: -4%; LmPK inh: 10µM*; Tb PYK inh: -19%
